Experimental data reported in paper PMC12820563, “FoxP3 forms a head-to-head dimer in vivo and stabilizes its multimerization on adjacent microsatellites”.
The full ranking holds about 16,000 sequences; the median of “rpm ratio (pull-down/input)” is about 0.5, and the highest 2% start at about 5.5. For the sample, the highest values were picked, then their nearest neighbours and some sequences at random.

biological target: T1, MBP-FoxP3dN (Mus musculus, UniProt Q99JB6 188-423); experiment: PD-seq (MBP pull-down with sequencing); 20 mM Tris-HCl pH 7.5, 100 mM NaCl, 1.5 mM MgCl2, 0.4 uM protein, 0.1 uM dsDNA library, 30 min, room temperature, amylose pull-down; high values mean tight binding; conditions: protein: recombinant; tags: His6-MBP; chain copies: 2; dsDNA, one strand shown
T1 sequence: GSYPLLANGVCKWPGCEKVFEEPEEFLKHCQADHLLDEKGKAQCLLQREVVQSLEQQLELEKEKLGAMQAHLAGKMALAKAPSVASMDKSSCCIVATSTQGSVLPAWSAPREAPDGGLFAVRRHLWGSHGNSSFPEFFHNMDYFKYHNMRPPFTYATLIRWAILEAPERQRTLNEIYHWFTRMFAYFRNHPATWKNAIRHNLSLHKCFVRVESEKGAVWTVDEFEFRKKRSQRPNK
Summary of the method: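 Mouse FoxP3 or FoxP1 fragment lacking the N-terminus, His6-MBP-tagged and expressed in E. coli, was incubated at 0.4 µM with 0.1 µM Klenow-filled degenerate double-stranded DNA library for 30 min at room temperature in Tris pH 7.5 buffer with NaCl and MgCl2. Complexes captured on amylose resin were washed three times and their DNA sequenced on Illumina. Binding is reads-per-million enrichment of pull-down over input, replicates pooled.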

Sequence	binding signal
GATGATTGTTCTCCCAGCTGATGAATTAGTAAACTCGAGTAAACAAATTTTCCTAATCTTTCTGTTCAAGCGCCATCTAC	1.08 RPM ratio (pull-down/input)
GATGATTGTTCTCCCAGCTGATGAATTCCCGTCTTCGAGTAAACAAATTTTCCTAATCTTTCTGTTCAAGCGCCATCTAC	0.33 RPM ratio (pull-down/input)
GATGATTGTTCTCCCAGCTGATGAATTTTTTTTTTCGAGTAAACAAATTTTCCTAATCTTTCTGTTCAAGCGCCATCTAC	0.217 RPM ratio (pull-down/input)
GATGATTGTTCTCCCAGCTGATGAATTGTTGTCTTCGAGTAAACAAATTTTCCTAATCTTTCTGTTCAAGCGCCATCTAC	5.62 RPM ratio (pull-down/input)
GATGATTGTTCTCCCAGCTGATGAATTGTCAGAGTCGAGTAAACAAATTTTCCTAATCTTTCTGTTCAAGCGCCATCTAC	0.234 RPM ratio (pull-down/input)
GATGATTGTTCTCCCAGCTGATGAATTAGGCATTTCGAGTAAACAAATTTTCCTAATCTTTCTGTTCAAGCGCCATCTAC	6.35 RPM ratio (pull-down/input)
GATGATTGTTCTCCCAGCTGATGAATTGAGACTATCGAGTAAACAAATTTTCCTAATCTTTCTGTTCAAGCGCCATCTAC	0.692 RPM ratio (pull-down/input)
GATGATTGTTCTCCCAGCTGATGAATTATTTGTTTCGAGTAAACAAATTTTCCTAATCTTTCTGTTCAAGCGCCATCTAC	4.2 RPM ratio (pull-down/input)
GATGATTGTTCTCCCAGCTGATGAATTGTTTGCATCGAGTAAACAAATTTTCCTAATCTTTCTGTTCAAGCGCCATCTAC	6.03 RPM ratio (pull-down/input)
GATGATTGTTCTCCCAGCTGATGAATTGTACTTTTCGAGTAAACAAATTTTCCTAATCTTTCTGTTCAAGCGCCATCTAC	0.551 RPM ratio (pull-down/input)
GATGATTGTTCTCCCAGCTGATGAATTCAAACATTCGAGTAAACAAATTTTCCTAATCTTTCTGTTCAAGCGCCATCTAC	1.12 RPM ratio (pull-down/input)
GATGATTGTTCTCCCAGCTGATGAATTATTTCATTCGAGTAAACAAATTTTCCTAATCTTTCTGTTCAAGCGCCATCTAC	0.381 RPM ratio (pull-down/input)
GATGATTGTTCTCCCAGCTGATGAATTATTCTGCTCGAGTAAACAAATTTTCCTAATCTTTCTGTTCAAGCGCCATCTAC	0.328 RPM ratio (pull-down/input)
GATGATTGTTCTCCCAGCTGATGAATTCGTTTGTTCGAGTAAACAAATTTTCCTAATCTTTCTGTTCAAGCGCCATCTAC	5.83 RPM ratio (pull-down/input)
GATGATTGTTCTCCCAGCTGATGAATTATTTTGGTCGAGTAAACAAATTTTCCTAATCTTTCTGTTCAAGCGCCATCTAC	0.995 RPM ratio (pull-down/input)
GATGATTGTTCTCCCAGCTGATGAATTACTTCACTCGAGTAAACAAATTTTCCTAATCTTTCTGTTCAAGCGCCATCTAC	0.319 RPM ratio (pull-down/input)
GATGATTGTTCTCCCAGCTGATGAATTATGAGAGTCGAGTAAACAAATTTTCCTAATCTTTCTGTTCAAGCGCCATCTAC	0.397 RPM ratio (pull-down/input)
GATGATTGTTCTCCCAGCTGATGAATTCCTGAATTCGAGTAAACAAATTTTCCTAATCTTTCTGTTCAAGCGCCATCTAC	0.481 RPM ratio (pull-down/input)
GATGATTGTTCTCCCAGCTGATGAATTTAGTTGTTCGAGTAAACAAATTTTCCTAATCTTTCTGTTCAAGCGCCATCTAC	5.93 RPM ratio (pull-down/input)
GATGATTGTTCTCCCAGCTGATGAATTGTTCAACTCGAGTAAACAAATTTTCCTAATCTTTCTGTTCAAGCGCCATCTAC	0.485 RPM ratio (pull-down/input)
GATGATTGTTCTCCCAGCTGATGAATTACGTACATCGAGTAAACAAATTTTCCTAATCTTTCTGTTCAAGCGCCATCTAC	0.647 RPM ratio (pull-down/input)

Sequence	binding signal
GATGATTGTTCTCCCAGCTGATGAATTTTACGCATCGAGTAAACAAATTTTCCTAATCTTTCTGTTCAAGCGCCATCTAC	1.01 RPM ratio (pull-down/input)
GATGATTGTTCTCCCAGCTGATGAATTTTTGCGTTCGAGTAAACAAATTTTCCTAATCTTTCTGTTCAAGCGCCATCTAC	2.04 RPM ratio (pull-down/input)
GATGATTGTTCTCCCAGCTGATGAATTGCGCTCATCGAGTAAACAAATTTTCCTAATCTTTCTGTTCAAGCGCCATCTAC	1.24 RPM ratio (pull-down/input)
GATGATTGTTCTCCCAGCTGATGAATTTTCTTTATCGAGTAAACAAATTTTCCTAATCTTTCTGTTCAAGCGCCATCTAC	1.27 RPM ratio (pull-down/input)
GATGATTGTTCTCCCAGCTGATGAATTAACAGCCTCGAGTAAACAAATTTTCCTAATCTTTCTGTTCAAGCGCCATCTAC	0.491 RPM ratio (pull-down/input)
GATGATTGTTCTCCCAGCTGATGAATTTTGGGCATCGAGTAAACAAATTTTCCTAATCTTTCTGTTCAAGCGCCATCTAC	0.782 RPM ratio (pull-down/input)
GATGATTGTTCTCCCAGCTGATGAATTATAGAACTCGAGTAAACAAATTTTCCTAATCTTTCTGTTCAAGCGCCATCTAC	0.249 RPM ratio (pull-down/input)
GATGATTGTTCTCCCAGCTGATGAATTCTGTATATCGAGTAAACAAATTTTCCTAATCTTTCTGTTCAAGCGCCATCTAC	5.72 RPM ratio (pull-down/input)
GATGATTGTTCTCCCAGCTGATGAATTTGTTTTGTCGAGTAAACAAATTTTCCTAATCTTTCTGTTCAAGCGCCATCTAC	7.57 RPM ratio (pull-down/input)
GATGATTGTTCTCCCAGCTGATGAATTTCTGTGGTCGAGTAAACAAATTTTCCTAATCTTTCTGTTCAAGCGCCATCTAC	0.335 RPM ratio (pull-down/input)
GATGATTGTTCTCCCAGCTGATGAATTGAATTACTCGAGTAAACAAATTTTCCTAATCTTTCTGTTCAAGCGCCATCTAC	1.28 RPM ratio (pull-down/input)
GATGATTGTTCTCCCAGCTGATGAATTTGGTTAATCGAGTAAACAAATTTTCCTAATCTTTCTGTTCAAGCGCCATCTAC	0.489 RPM ratio (pull-down/input)
GATGATTGTTCTCCCAGCTGATGAATTGGGGGAGTCGAGTAAACAAATTTTCCTAATCTTTCTGTTCAAGCGCCATCTAC	0.355 RPM ratio (pull-down/input)
GATGATTGTTCTCCCAGCTGATGAATTTGGTGCTTCGAGTAAACAAATTTTCCTAATCTTTCTGTTCAAGCGCCATCTAC	1.59 RPM ratio (pull-down/input)
GATGATTGTTCTCCCAGCTGATGAATTGTAGCTCTCGAGTAAACAAATTTTCCTAATCTTTCTGTTCAAGCGCCATCTAC	0.791 RPM ratio (pull-down/input)
GATGATTGTTCTCCCAGCTGATGAATTTATCTGATCGAGTAAACAAATTTTCCTAATCTTTCTGTTCAAGCGCCATCTAC	0.374 RPM ratio (pull-down/input)
GATGATTGTTCTCCCAGCTGATGAATTCTGGGGGTCGAGTAAACAAATTTTCCTAATCTTTCTGTTCAAGCGCCATCTAC	0.456 RPM ratio (pull-down/input)
GATGATTGTTCTCCCAGCTGATGAATTTTAGCATTCGAGTAAACAAATTTTCCTAATCTTTCTGTTCAAGCGCCATCTAC	5.97 RPM ratio (pull-down/input)
GATGATTGTTCTCCCAGCTGATGAATTCTTTGCTTCGAGTAAACAAATTTTCCTAATCTTTCTGTTCAAGCGCCATCTAC	0.407 RPM ratio (pull-down/input)
GATGATTGTTCTCCCAGCTGATGAATTAAATACATCGAGTAAACAAATTTTCCTAATCTTTCTGTTCAAGCGCCATCTAC	0.687 RPM ratio (pull-down/input)
GATGATTGTTCTCCCAGCTGATGAATTGTATGATTCGAGTAAACAAATTTTCCTAATCTTTCTGTTCAAGCGCCATCTAC	2.94 RPM ratio (pull-down/input)

Sequence	binding signal
GATGATTGTTCTCCCAGCTGATGAATTTGTCTTCTCGAGTAAACAAATTTTCCTAATCTTTCTGTTCAAGCGCCATCTAC	4.22 RPM ratio (pull-down/input)
GATGATTGTTCTCCCAGCTGATGAATTCGGACCATCGAGTAAACAAATTTTCCTAATCTTTCTGTTCAAGCGCCATCTAC	0.399 RPM ratio (pull-down/input)
GATGATTGTTCTCCCAGCTGATGAATTTCCGCCGTCGAGTAAACAAATTTTCCTAATCTTTCTGTTCAAGCGCCATCTAC	0.555 RPM ratio (pull-down/input)
GATGATTGTTCTCCCAGCTGATGAATTGCCCGAATCGAGTAAACAAATTTTCCTAATCTTTCTGTTCAAGCGCCATCTAC	0.311 RPM ratio (pull-down/input)
GATGATTGTTCTCCCAGCTGATGAATTGTTGAATTCGAGTAAACAAATTTTCCTAATCTTTCTGTTCAAGCGCCATCTAC	1 RPM ratio (pull-down/input)
GATGATTGTTCTCCCAGCTGATGAATTCAGGACCTCGAGTAAACAAATTTTCCTAATCTTTCTGTTCAAGCGCCATCTAC	0.26 RPM ratio (pull-down/input)
GATGATTGTTCTCCCAGCTGATGAATTGTCCCGCTCGAGTAAACAAATTTTCCTAATCTTTCTGTTCAAGCGCCATCTAC	0.272 RPM ratio (pull-down/input)
GATGATTGTTCTCCCAGCTGATGAATTTTGATATTCGAGTAAACAAATTTTCCTAATCTTTCTGTTCAAGCGCCATCTAC	3.34 RPM ratio (pull-down/input)
GATGATTGTTCTCCCAGCTGATGAATTCAATTGGTCGAGTAAACAAATTTTCCTAATCTTTCTGTTCAAGCGCCATCTAC	2.04 RPM ratio (pull-down/input)
GATGATTGTTCTCCCAGCTGATGAATTTTGCACGTCGAGTAAACAAATTTTCCTAATCTTTCTGTTCAAGCGCCATCTAC	3.32 RPM ratio (pull-down/input)
GATGATTGTTCTCCCAGCTGATGAATTCTTTACGTCGAGTAAACAAATTTTCCTAATCTTTCTGTTCAAGCGCCATCTAC	0.372 RPM ratio (pull-down/input)
GATGATTGTTCTCCCAGCTGATGAATTCGTTTTGTCGAGTAAACAAATTTTCCTAATCTTTCTGTTCAAGCGCCATCTAC	3.54 RPM ratio (pull-down/input)
GATGATTGTTCTCCCAGCTGATGAATTAGAGAGTTCGAGTAAACAAATTTTCCTAATCTTTCTGTTCAAGCGCCATCTAC	0.399 RPM ratio (pull-down/input)
GATGATTGTTCTCCCAGCTGATGAATTCAGCCACTCGAGTAAACAAATTTTCCTAATCTTTCTGTTCAAGCGCCATCTAC	5.07 RPM ratio (pull-down/input)
GATGATTGTTCTCCCAGCTGATGAATTTCTTGTGTCGAGTAAACAAATTTTCCTAATCTTTCTGTTCAAGCGCCATCTAC	1.59 RPM ratio (pull-down/input)
GATGATTGTTCTCCCAGCTGATGAATTTGCGCATTCGAGTAAACAAATTTTCCTAATCTTTCTGTTCAAGCGCCATCTAC	7.07 RPM ratio (pull-down/input)
GATGATTGTTCTCCCAGCTGATGAATTTGGTGCATCGAGTAAACAAATTTTCCTAATCTTTCTGTTCAAGCGCCATCTAC	1.86 RPM ratio (pull-down/input)
GATGATTGTTCTCCCAGCTGATGAATTCCGGGTGTCGAGTAAACAAATTTTCCTAATCTTTCTGTTCAAGCGCCATCTAC	0.669 RPM ratio (pull-down/input)
GATGATTGTTCTCCCAGCTGATGAATTTTATTACTCGAGTAAACAAATTTTCCTAATCTTTCTGTTCAAGCGCCATCTAC	1.04 RPM ratio (pull-down/input)
GATGATTGTTCTCCCAGCTGATGAATTGCATTATTCGAGTAAACAAATTTTCCTAATCTTTCTGTTCAAGCGCCATCTAC	3.3 RPM ratio (pull-down/input)
GATGATTGTTCTCCCAGCTGATGAATTCCTGTTTTCGAGTAAACAAATTTTCCTAATCTTTCTGTTCAAGCGCCATCTAC	0.929 RPM ratio (pull-down/input)
